Data reported in PubChem BioAssay (NCATS).
Records with an inconclusive call do not appear. Active and inactive are the calls of the source. Unless noted, the call rests on the fitted dose curve; in most records, active means well fitted curve in the direction sought with a large enough effect; inconclusive means small, poorly fitted or top-dose-only effect, or another doubt; inactive means no such curve, though single readings can be large; an effect the other way counts as inactive or inconclusive.

Molecular target: T1, Tyrosine-protein phosphatase non-receptor type substrate 1 (Homo sapiens) + Leukocyte surface antigen CD47 (Homo sapiens) (UniProt P78324+Q08722)
T1 sequence (P78324 whole entry, looked up): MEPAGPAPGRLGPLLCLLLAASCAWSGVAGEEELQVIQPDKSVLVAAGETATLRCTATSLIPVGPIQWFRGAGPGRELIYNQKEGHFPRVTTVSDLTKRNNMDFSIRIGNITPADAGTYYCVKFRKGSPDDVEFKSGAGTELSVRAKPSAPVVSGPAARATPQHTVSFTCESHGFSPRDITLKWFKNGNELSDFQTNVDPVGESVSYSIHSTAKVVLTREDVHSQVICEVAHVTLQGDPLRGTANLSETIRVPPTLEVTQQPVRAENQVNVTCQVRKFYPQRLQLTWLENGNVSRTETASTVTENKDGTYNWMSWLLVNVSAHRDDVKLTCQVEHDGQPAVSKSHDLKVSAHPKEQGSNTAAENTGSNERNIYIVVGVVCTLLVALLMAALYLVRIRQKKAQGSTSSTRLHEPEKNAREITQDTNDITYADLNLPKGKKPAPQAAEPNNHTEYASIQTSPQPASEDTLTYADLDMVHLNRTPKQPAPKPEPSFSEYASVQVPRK
T1 sequence (Q08722 whole entry, looked up): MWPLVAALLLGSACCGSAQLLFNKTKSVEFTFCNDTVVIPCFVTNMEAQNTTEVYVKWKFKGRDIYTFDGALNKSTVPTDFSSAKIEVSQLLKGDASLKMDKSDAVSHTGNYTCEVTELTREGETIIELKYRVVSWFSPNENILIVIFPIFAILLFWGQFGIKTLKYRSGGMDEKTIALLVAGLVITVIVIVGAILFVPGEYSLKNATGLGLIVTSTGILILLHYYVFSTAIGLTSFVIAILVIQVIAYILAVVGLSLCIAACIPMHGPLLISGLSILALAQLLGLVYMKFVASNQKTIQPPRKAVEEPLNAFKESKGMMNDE
Experiment: CD47-SIRPalpha protein protein interaction - LANCE assay qHTS validation (AID 1347057; active means well fitted curve in the direction sought with a large enough effect in the signal ratio, with a control signal flat, not every such curve was filed as active; the % refers to the signal ratio; further: 0% is about no effect)
Conditions: Recombinant CD47-His / biotin-SIRPalpha, TR-FRET ratio; series mostly up to 38.3 µM; activity change, negative = inhibition: at the top concentration
Outline: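 First, His-tagged CD47 and Eu-labelled anti-His antibody met the compound for 30 min; next, site-specifically biotinylated SIRPalpha was added for 30 min; finally streptavidin-APC was added before reading the TR-FRET ratio.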

SMILES | activity change, negative = inhibition
NCc1cc(=O)[nH]o1 | -0.408% (inactive)
C/C=C(/C)C(=O)O[C@H]1C(C)=C2[C@H]([C@@H]1OC(=O)CCCCCCC)[C@@](C)(OC(C)=O)C[C@H](OC(=O)CCC)[C@@]1(O)[C@H]2OC(=O)[C@@]1(C)O | -0.791% (inactive)
NC(CP(=O)(O)O)C(=O)O (stereo not drawn) | 0.659% (inactive)
COc1cc(C(O)CN)ccc1O (stereo not drawn) | 2.31% (inactive)

Molecular target: T1, Tyrosine-protein phosphatase non-receptor type substrate 1 (Homo sapiens) + Leukocyte surface antigen CD47 (Homo sapiens)
Experiment: CD47-SIRPalpha protein protein interaction - Alpha assay qHTS validation (AID 1347059);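 further: bead proximity luminescence from CD47 binding SIRPalpha after compound preincubation with SIRPalpha; on the % scale 0 is the no-effect control and ±100 the full control effect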
Conditions: AlphaScreen CD47-His/biotin-SIRPalpha binding, LOPAC; series mostly up to 38.3 µM; activity change, negative = inhibition: at the top concentration
Outline: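 Binding is measured by AlphaScreen proximity: Ni-NTA acceptor beads capture His-CD47, streptavidin donor beads capture biotin-SIRPalpha. Each of three additions (SIRPalpha with compound, CD47, beads) incubates 30 min at room temperature protected from light.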

SMILES | activity change, negative = inhibition
NCc1cc(=O)[nH]o1 | -0.93% (inactive)
C/C=C(/C)C(=O)O[C@H]1C(C)=C2[C@H]([C@@H]1OC(=O)CCCCCCC)[C@@](C)(OC(C)=O)C[C@H](OC(=O)CCC)[C@@]1(O)[C@H]2OC(=O)[C@@]1(C)O | -10.1% (inactive)
NC(CP(=O)(O)O)C(=O)O (stereo not drawn) | 7.01% (inactive)
COc1cc(C(O)CN)ccc1O (stereo not drawn) | 0.707% (inactive)

Molecular target: Parathyroid hormone/parathyroid hormone-related peptide receptor (Homo sapiens) (UniProt Q03431)
Sequence (Q03431 whole entry, looked up): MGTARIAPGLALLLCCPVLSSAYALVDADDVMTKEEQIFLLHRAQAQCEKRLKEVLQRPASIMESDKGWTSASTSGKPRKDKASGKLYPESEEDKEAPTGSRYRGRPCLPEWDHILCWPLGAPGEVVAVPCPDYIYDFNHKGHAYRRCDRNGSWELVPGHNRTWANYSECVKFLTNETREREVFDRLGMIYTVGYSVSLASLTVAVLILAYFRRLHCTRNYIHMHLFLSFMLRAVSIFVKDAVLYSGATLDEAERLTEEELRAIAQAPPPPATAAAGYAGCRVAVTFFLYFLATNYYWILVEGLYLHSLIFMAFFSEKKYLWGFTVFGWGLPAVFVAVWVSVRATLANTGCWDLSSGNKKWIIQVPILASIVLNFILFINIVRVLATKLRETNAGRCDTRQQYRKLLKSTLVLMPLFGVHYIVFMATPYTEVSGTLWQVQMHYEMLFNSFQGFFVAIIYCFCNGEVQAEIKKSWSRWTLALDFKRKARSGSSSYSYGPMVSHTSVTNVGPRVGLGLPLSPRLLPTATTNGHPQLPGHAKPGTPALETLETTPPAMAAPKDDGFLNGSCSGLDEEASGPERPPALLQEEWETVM
Experiment: qHTS for PTHR1 Agonists: Optimization Screen against the NCGC LOPAC library (AID 1347079);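 further: GloSensor cAMP luminescence in HEK-293 GP2 cells expressing human PTHR1 with IBMX; 0% is about no effect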
Conditions: HEK293 GP2 PTHR1 GloSensor cAMP luminescence, 1 h; series mostly up to 57.1 µM; activation: at the top concentration
Outline: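 Compounds were tested across a qHTS titration. PTHR1-expressing GP2 cells report cAMP rises via GloSensor luminescence after 1 hr compound exposure at 37C with IBMX present.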

SMILES | activation
NCc1cc(=O)[nH]o1 | -12.4% (inactive)
C/C=C(/C)C(=O)O[C@H]1C(C)=C2[C@H]([C@@H]1OC(=O)CCCCCCC)[C@@](C)(OC(C)=O)C[C@H](OC(=O)CCC)[C@@]1(O)[C@H]2OC(=O)[C@@]1(C)O | -31.4% (inactive)
NC(CP(=O)(O)O)C(=O)O (stereo not drawn) | -27% (inactive)
COc1cc(C(O)CN)ccc1O (stereo not drawn) | -18.5% (inactive)

System: not listed separately
Experiment: qHTS for Inhibitors of the Functional Ribonucleoprotein Complex (vRNP) of Lassa (LASV) Arenavirus: LASV Primary Screen - GLuc reporter signal (AID 1347082; calls by dose curve; tested in HEK293 reporter line; further: nearly all actives have a fitted effect of over 60% in size; further: potency means the concentration at half of the fitted maximal effect; on activity change, negative = inhibition: on the % scale 0 is the no-effect control and ±100 the full control effect)
Conditions: LASV minigenome vRNP, Gaussia luciferase reporter; series mostly up to 57.5 µM; activity change, negative = inhibition: at the top concentration

SMILES | activity change, negative = inhibition | Potency
C[C@]12CC[C@H]3[C@@H](CCC4=CC(=O)CC[C@@]43C)[C@H]1CC[C@H]2OC(=O)CCC1CCCC1 | -23.1% (inactive) | –
NCc1cc(=O)[nH]o1 | 9.74% (inactive) | –
CC(=O)O[C@@]12CO[C@H]1C[C@H](O)[C@@]1(C)C(=O)[C@H](O)C3=C(C)[C@@H](O)C[C@@](O)([C@@H](OC(=O)c4ccccc4)[C@@H]21)C3(C)C | -1.21% (inactive) | –
C[C@@H]1CC[C@@]2(OC1)O[C@H]1C[C@H]3[C@@H]4CC=C5C[C@@H](O[C@@H]6O[C@H](CO)[C@@H](O[C@@H]7O[C@@H](C)[C@H](O)[C@@H](O)[C@@H]7O)[C@H](O)[C@@H]6O[C@@H]6O[C@@H](C)[C@H](O)[C@@H](O)[C@@H]6O)CC[C@]5(C)[C@@H]4CC[C@]3(C)[C@@H]1[C@H]2C | -12.1% (inactive) | –
N#C[C@H](O[C@@H]1O[C@H](CO[C@@H]2O[C@H](CO)[C@H](O)[C@H](O)[C@H]2O)[C@H](O)[C@H](O)[C@H]1O)c1ccccc1 | – | 17.2 µM (active)
CC=C(C)C(=O)N[C@@H](c1ccccc1)[C@@H](O)C(=O)O[C@H]1C[C@@]2(O)[C@@H](OC(=O)c3ccccc3)[C@@H]3[C@]4(OC(C)=O)CO[C@@H]4C[C@H](O)[C@@]3(C)C(=O)[C@H](OC(C)=O)C(=C1C)C2(C)C | -23.9% (inactive) | –
COc1ccc(N(C(=O)Oc2c(C)cccc2C)c2ccnc(Nc3ccc(N4CCN(C)CC4)cc3)n2)c(OC)c1 | -44.8% (inactive) | –
CC(N[C@H]1C[C@H]1c1ccccc1)c1ccc2c(c1)OCCO2 (stereo partly drawn) | -27.8% (inactive) | –
O=C(N[C@@H](COc1ccc2[nH]c(=O)[nH]c2c1)c1ccccc1)c1cccn(Cc2ccc(F)c(F)c2)c1=O | -8.19% (inactive) | –
CC(=O)Nc1ccc(OC[C@](C)(O)C(=O)Nc2ccc([N+](=O)[O-])c(C(F)(F)F)c2)cc1 | -7.46% (inactive) | –
CC(C)[C@H]1C(=O)N[C@H](CO)Cc2c[nH]c3cccc(c23)N1C | 46.8% (inactive) | –
NC(CP(=O)(O)O)C(=O)O (stereo not drawn) | – | inactive
C[C@@]12OC(=O)[C@]1([C@@H](O)[C@@H]1C=CCCC1)NC(=O)[C@H]2CCCl | – | 34.3 µM (active)
O=C(Nc1ccncc1)C(=O)c1cn(Cc2ccc(Cl)cc2)c2ccccc12 | -11.7% (inactive) | –
CC(=Cc1csc(C)n1)[C@@H]1C[C@H]2O[C@]2(C)CCC[C@H](C)[C@@H](O)[C@@H](C)C(=O)C(C)(C)[C@@H](O)CC(=O)O1 | -30.2% (inactive) | –
Cc1ccccc1-n1c(Cn2cnc3c(N)ncnc32)nc2cccc(C)c2c1=O | – | 8.63 µM (active)
COc1cc(C(O)CN)ccc1O (stereo not drawn) | – | inactive
COc1ccc2c(c1)[C@]13CCCCC1C(C2)N(C)CC3 (stereo partly drawn) | -18% (inactive) | –
CC(C)[C@]12O[C@@H]1[C@@H]1O[C@]13[C@]1(O[C@H]1C[C@@H]1C4=C(CC[C@@]13C)C(=O)OC4)[C@H]2O | -59.9% (inactive) | –
Clc1ccccc1C(c1ccccc1)(c1ccccc1)n1cccn1 | -1.99% (inactive) | –
COc1cc([C@@H]2c3cc4c(cc3[C@@H](O)C3COC(=O)C32)OCO4)cc(OC)c1O (stereo partly drawn) | 6.04% (inactive) | –
